Assay outcomes from PubChem.
Bcl-xL primary = Bcl-xL (human) inhibition; GST-Bcl-xL / FITC-Bim BH3 peptide fluorescence polarization; inhibition, % at 10.9 µM; 320,000 tested, 0.7% active; AID 2129;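 active = inhibition above the mean of all tested compounds plus 3 SD, cutoff set per campaign, cut at about 30% in these data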;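 note: 0% = DMSO wells and 100% = unlabeled Bim-BH3 peptide competitor; inhibitors lower millipolarization by displacing the labeled peptide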
Target sequence (Q07817 whole entry, looked up): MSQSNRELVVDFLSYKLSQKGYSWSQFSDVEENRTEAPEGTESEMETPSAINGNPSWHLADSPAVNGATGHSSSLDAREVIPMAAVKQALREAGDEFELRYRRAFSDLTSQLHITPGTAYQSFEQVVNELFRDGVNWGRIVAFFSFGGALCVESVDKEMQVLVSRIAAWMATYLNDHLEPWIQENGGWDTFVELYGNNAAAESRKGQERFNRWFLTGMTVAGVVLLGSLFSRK
eLon inh = E. coli protease La inhibition. AID 602123. P0A9M0. purified E. coli Lon protease, fluorescence polarization. inhibition, % at 7.94 µM. 360,000 tested, 0.42% active; in the data active = inhibition above about 13%, passing the limit was not always enough;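 note: 0% = enzyme with probe and DMSO and 100% = no enzyme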
GLD-1 RNA inh = GLD-1-TGE RNA interaction inhibition (C. elegans) | AID 2280 | 320,000 tested, 0.44% active | purified GLD-1 + fluorescein TGE RNA, fluorescence polarization | inhibition, % at 5.96 µM;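 active = percent inhibition above a per-plate cutoff, the plate mean of test compounds plus 3 SD, cut at about 30% in these data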;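 note: 0% = DMSO wells with GLD-1 and probe and 100% = wells lacking GLD-1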
MEX-5 binding = C. elegans MEX-5 TCR-2 RNA binding activity; MEX-5/FITC-TCR2 RNA binding, fluorescence polarization; stronger effect = lower value; activity score (negative = inhibition of binding), % at 10 µM; 300,000 tested, 0.38% active; AID 1832;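 active = inhibition past about -25% in most replicates, and total fluorescence under double the plate's negative control median, limit read from the data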;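 note: 0% = DMSO and -100% = 5 µM competing unlabeled TCR2 RNA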
EBV gp42 inh = inhibitors of Epstein-Barr virus glycoprotein 42. Q1HVG2. Fluorescence polarization binding assay, mP read-out. inhibition, % (tested at 21.74 µM). 220,000 tested, 0.42% active. AID 1085; in the data active = inhibition above about 50%
Target sequence (Q1HVG2 whole entry, looked up): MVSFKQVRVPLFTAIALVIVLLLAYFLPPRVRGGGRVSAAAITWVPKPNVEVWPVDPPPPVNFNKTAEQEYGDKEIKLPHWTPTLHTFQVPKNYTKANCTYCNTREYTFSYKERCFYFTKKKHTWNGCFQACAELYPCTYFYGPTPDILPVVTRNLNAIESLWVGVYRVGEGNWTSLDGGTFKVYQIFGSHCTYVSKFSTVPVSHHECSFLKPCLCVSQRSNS
MCL1 BIM primary = disrupts human MCL1 binding to BIM-BH3 peptide; Q07820; 320,000 tested, 0.68% active; GST-MCL1 / FITC-Bim-BH3 fluorescence polarization; inhibition, % at 10.9 µM; AID 2057;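 active = inhibition above the mean inhibition of all tested compounds plus 3 SD, set per campaign, cut at about 40% in these data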;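 note: 0% = DMSO wells and 100% = unlabeled Bim-BH3 peptide control; higher means more loss of mP so more displacement of Bim peptide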
eLon confirm = E. coli Lon inhibition confirmation | shares compounds with eLon inh | purified E. coli Lon, fluorescence polarization | inhibition, % at 7.94 µM | 1,400 tested, 31% active | AID 602230; in the data active = inhibition above about 16%;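 note: 0% = enzyme with probe and DMSO and 100% = no enzyme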
* hit, by the source's call; / = no result given. The list is not random: actives were taken first. Their share in the collection is about 1.5%.

SMILES	Bcl-xL primary	eLon inh	GLD-1 RNA inh	MEX-5 binding	EBV gp42 inh	MCL1 BIM primary	eLon confirm
Cc1cc2cc(CNC(=O)c3cccc([N+](=O)[O-])c3)ccc2[nH]1	7.1	23.8*	3.0	-0.7	-4.5	7.0	-9.8
O=C(NC1CCCCC1)c1cc(S(=O)(=O)N2CCCCC2)ccc1N1CCOCC1	-0.7	20.5*	5.2	/	/	-1.1	-2.3
Cc1cc(C)c2c(c1)-c1cc(C)nn1C(c1ccc3c(c1)OCO3)N2 (configuration not stated)	4.3	20.8*	8.3	2.0	-3.0	4.3	-1.1
CC1(C)Cc2c(sc3nc[nH]c(=O)c23)CO1	1.5	6.8	-3.2	-0.6	-7.8	4.8	/
Nc1scc2c(C(=O)N/N=C/c3ccc(Cl)cc3)nn(-c3ccccc3)c(=O)c12	42.6*	14.7*	11.5	-3.8	-8.7	40.5*	16.6*
O=[N+]([O-])c1ccc(Nc2ccccc2O)c2nonc12	/	29.5*	/	-35.8*	/	/	28.6*
Cc1c(C(=O)NCc2ccc3c(c2)cc(C)n3C)cccc1[N+](=O)[O-]	9.1	31.1*	6.1	-2.0	5.4	4.5	3.9
Cc1cc(SCC(=O)N2c3ccccc3NC(=O)CC2C)nc2ccccc12 (configuration not stated)	/	2.5	/	/	/	/	/
Cc1cc2cc(CNC(=O)c3ccc(S(=O)(=O)N4CCOCC4)cc3)ccc2n1C	10.6	24.4*	23.3	-1.2	5.6	15.7	2.9
CC1=C(C(=O)Nc2ccccc2)C(c2ccco2)n2ncnc2N1 (configuration not stated)	0.8	-2.2	7.4	1.1	-11.6	4.2	/
COc1ccc(CNC(NC(=O)c2ccccc2)(C(F)(F)F)C(F)(F)F)cc1	-1.2	29.6*	1.7	1.3	9.4	0.5	3.0
COc1ccc(C2=CC(c3ccco3)n3ncnc3N2)cc1 (configuration not stated)	/	48.8*	/	/	87.8*	/	69.1*
O=C(Cc1ccc(Br)cc1)N1CCN(c2ccc(F)cc2)CC1	2.9	-4.6	-1.0	-0.9	4.4	4.0	/
Cc1ccc(C(=O)NCC(=O)N2CCC(Cc3ccccc3)CC2)cc1	6.8	3.4	1.2	-1.1	/	10.4	/
COc1ccc(C)cc1S(=O)(=O)NCC(c1ccc2c(c1)OCO2)N1CCN(C)CC1 (configuration not stated)	0.2	3.4	6.9	0.9	/	3.4	/
CC(C)C(=O)Nc1ccc(S(=O)(=O)N2CCC(c3nc4ccccc4[nH]3)CC2)cc1	2.0	-6.1	3.0	3.0	/	-5.8	/
Cc1cc2cc(CNC(=O)c3cccc([N+](=O)[O-])c3)ccc2n1C	5.5	7.5	10.1	-1.5	-16.4	5.5	/
CCN(CC)CCCn1c2c(c(SCC(=O)Nc3ccccc3Cl)nc1=O)CCC2	3.9	-15.9	0.6	0.6	/	2.1	/
COc1ccc(C2=NCCn3cccc32)c(OC)c1	5.4	-1.7	2.1	3.1	-8.8	5.4	/
O=C1NC(Cc2ccc(O)cc2)c2nc3cc(F)c(F)cc3c(=O)n2-c2ncccc21 (configuration not stated)	/	-4.5	/	/	/	/	/
O=C1CCCc2ccccc2N1Cc1ccc(Cl)cc1Cl	-1.8	18.0*	0.1	2.3	-9.2	-5.9	-0.6
Cc1cc(NC(=O)CCC(=O)N(Cc2ccco2)C2(C(=O)NC3CCCCC3)CCCCC2)no1	-1.2	20.6*	-4.3	-1.6	/	-1.6	-2.5
CCOC(=O)C(C)Sc1nnc(Cc2cc(=O)[nH]c(=O)[nH]2)n1-c1ccc(Cl)cc1 (configuration not stated)	18.4	23.9*	24.3	-4.5	-8.6	11.9	7.9
FC(F)c1nc2nc(Cl)c(Cl)nc2[nH]1	/	2.8	/	/	/	/	/
CN(C)S(=O)(=O)c1ccc(C(=O)NC(=O)CSc2nncs2)cc1	/	14.8	9.1	/	/	/	/
CCCCn1nnnc1C(c1ccccc1)N1CCN(CCN2CCOCC2)CC1 (configuration not stated)	/	15.0*	/	/	/	/	0.5
COc1ccc(C(=O)OCC(=O)Nc2ccc(F)c(F)c2)cc1OC	10.1	14.0*	-1.0	1.4	-9.2	2.2	-3.6
Oc1ccccc1C1CCCCC1c1ccccc1 (configuration not stated)	0.3	1.6	4.8	1.2	/	1.9	/
